Test results: the OligoGym collection

Each sequence was assayed against DNAJC13 (assay: pooled miR-30 sensor sort-seq; sequence = guide strand). Details: shRNA.
Note: reference of the scale not given here.

Q: With TTTTCTACTTCTTTCTTCCAGG as the sequence, how does the sensor-assay potency score (higher = more potent) read?
A: -0.404

Q: TATCTTGTCCTTTTGTCTCTTC was tested. Which sensor-assay potency score (higher = more potent) did it give?
A: 0.492

Q: TTGTTGTGTAGAAACATGCCAG was tested. Which sensor-assay potency score (higher = more potent) did it give?
A: -0.232

Q: TACTAATTCACTCTGCTCCTTC was tested. Which sensor-assay potency score (higher = more potent) did it give?
A: 0.364

Q: With TTGATTATTTTTGTACTCGATG as the sequence, how does the sensor-assay potency score (higher = more potent) read?
A: -0.943

Q: Which sensor-assay potency score (higher = more potent) does the source give for TTAAGGAAGAGAATCAACCTAT here?
A: -0.138

Q: For TTGTCTCTAACATGCATCCGAT, which sensor-assay potency score (higher = more potent) is on record?
A: -1.12

Q: Which sensor-assay potency score (higher = more potent) does the source give for TTGAATTGCAGAACATATCCAG here?
A: 0.63

Q: TAGACCAACAGTATCTGCTCGC was tested. Which sensor-assay potency score (higher = more potent) did it give?
A: 0.515

Q: TTGTGCTACTAATTCACTCTGC was tested. Which sensor-assay potency score (higher = more potent) did it give?
A: 0.635

Q: For TATCTTTCAGTTCTTCTCGTGT, which sensor-assay potency score (higher = more potent) is on record?
A: -0.0145

These sequences were tested against DNAJC19 in the same assay as above. Details: shRNA.

Q: With TTTAAAAGCATAATTCGTCGAT as the sequence, how does the sensor-assay potency score (higher = more potent) read?
A: 0.123

Q: With TAAACAAGAAAATTATACCAAG as the sequence, how does the sensor-assay potency score (higher = more potent) read?
A: -1.18

Q: Which sensor-assay potency score (higher = more potent) does the source give for TTTATTAGTGTATAAATTCTAA here?
A: -0.615

Q: Which sensor-assay potency score (higher = more potent) does the source give for TTCAGTTTTGCTAACAGGGTTT here?
A: -0.256

Q: TTCACTTTTAAATACAAGGTTC was tested. Which sensor-assay potency score (higher = more potent) did it give?
A: -0.645

Q: Which sensor-assay potency score (higher = more potent) does the source give for TAAATCTTTAGCTTCATTGATT here?
A: -0.54

Q: For ATGAACAATATTTCTATTCAGA, which sensor-assay potency score (higher = more potent) is on record?
A: -0.967

Q: TTTTTTAAAATTGTAGCTCTGA was tested. Which sensor-assay potency score (higher = more potent) did it give?
A: 0.364

Q: For TAAAATTGTAGCTCTGAGGCAT, which sensor-assay potency score (higher = more potent) is on record?
A: 0.463

Q: With TTCGTCGATGAGCATCTCTTAT as the sequence, how does the sensor-assay potency score (higher = more potent) read?
A: -1.36

Q: Which sensor-assay potency score (higher = more potent) does the source give for TTGATATTGAGAACATTTCAGT here?
A: -0.702

Q: Which sensor-assay potency score (higher = more potent) does the source give for TTAAAAGCATAATTCGTCGATG here?
A: -0.449

What follows are sequences tested against DNAJC4 in the same assay as above. Details: shRNA.

Q: How did the sensor-assay potency score (higher = more potent) turn out when TTGTCGCTCCTGCTGAAGGATG was run?
A: -1.56

Q: Which sensor-assay potency score (higher = more potent) does the source give for TAGCCGTTGTCGCTCCTGCTGA here?
A: -1.23

Q: For TTTGGGGGACTACCTGAGCGGA, which sensor-assay potency score (higher = more potent) is on record?
A: -1.85

Q: How did the sensor-assay potency score (higher = more potent) turn out when TTGTTTGTGTTGCTGCTGCCTC was run?
A: -0.896

Q: Which sensor-assay potency score (higher = more potent) does the source give for TTGGGGGACTACCTGAGCGGAG here?
A: -1.16

Q: Which sensor-assay potency score (higher = more potent) does the source give for TAGAAGGCTGTGATGATCCGAT here?
A: 0.303

Q: With TCGCTCAGCTCCACAAAGCGGC as the sequence, how does the sensor-assay potency score (higher = more potent) read?
A: -1.13

Q: For TTTGGTGGGCAGACTTGTCATG, which sensor-assay potency score (higher = more potent) is on record?
A: -0.548

Q: TGCATCTGCTTCACCTTCCTGA was tested. Which sensor-assay potency score (higher = more potent) did it give?
A: -0.639

Q: TTAACTTCCTCAGTGCTGGCAC was tested. Which sensor-assay potency score (higher = more potent) did it give?
A: 0.72

Q: With TTGTCATGGACTGTGGTTCGTG as the sequence, how does the sensor-assay potency score (higher = more potent) read?
A: -0.505

Q: With TTCATCCATGAAGTTAAGGTGC as the sequence, how does the sensor-assay potency score (higher = more potent) read?
A: -0.818

These sequences were tested against DNAJC8 in the same assay as above. Details: shRNA.

Q: TTTCTTGAGCTTCAATCTCTTC was tested. Which sensor-assay potency score (higher = more potent) did it give?
A: -0.98

Q: Which sensor-assay potency score (higher = more potent) does the source give for TTTATATACAGCTTGTTTGAAC here?
A: -0.768

Q: Which sensor-assay potency score (higher = more potent) does the source give for TTGAGCTTCAATCTCTTCTTCC here?
A: 0.0915

Q: With TTGTCTGTTTATATACAGCTTG as the sequence, how does the sensor-assay potency score (higher = more potent) read?
A: -0.738

Q: For TTTCTTCATCTGTAACTTCAGG, which sensor-assay potency score (higher = more potent) is on record?
A: -0.78
